Results filed as inconclusive are left out. The source made the active and inactive calls. How the source made its calls, unless noted: active means hit-call score of the fitted dose curve at least 0.9, where 1 is the maximum; inconclusive means response in the unintended direction; inactive means score below 0.9.
Assays:
[1] = Tanguay_ZF_120hpf_SNOU_legacy: (Legacy) Oregon State University Tanguay Lab 120 Hour Post-fertilization zebrafish Assay for Snout Malformation (AID 2283637)
Outline: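 Binary snout-malformation call at 120 hpf in wild-type 5D embryos, chorion removed by pronase, under static exposure from 6 hpf at 28C (0.64% DMSO). Embryos dying by 24 or 120 hpf excluded.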

[2] = Tanguay_ZF_120hpf_JAW_legacy: (Legacy) Oregon State University Tanguay Lab 120 Hour Post-fertilization zebrafish Assay for Jaw Malformation (AID 2283638)
Outline: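 Binary jaw-malformation call at 120 hpf by brightfield microscopy. Embryos (Tropical 5D strain, chorion removed at 4 hpf) were dosed statically at 6 hpf, one per well, at 28C with 0.64% DMSO. Embryos that died were not scored.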

[3] = Tanguay_ZF_120hpf_PFIN_legacy: (Legacy) Oregon State University Tanguay Lab 120 Hour Post-fertilization zebrafish Assay for Pectoral Fin Malformation (AID 2283648);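 further: each larva judged yes or no for fin defect by brightfield with dead larvae skipped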
Outline: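 Pectoral fin malformation was recorded as a binary endpoint at 120 hpf in wild-type Tropical 5D larvae, which had been dechorionated and exposed statically from 6 hpf at 28C in 0.64% DMSO. Dead embryos were excluded.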

[4] = Tanguay_ZF_120hpf_CFIN_legacy: (Legacy) Oregon State University Tanguay Lab 120 Hour Post-fertilization zebrafish Assay for Caudal Fin Malformation (AID 2283649)
Outline: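 Binary brightfield scoring of caudal fin defects at 120 hpf after static, light-shielded exposure at 28C from 6 hpf. Tropical 5D embryos, chorion removed with pronase at 4 hpf, final DMSO 0.64%.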

[5] = Tanguay_ZF_120hpf_PIG_legacy: (Legacy) Oregon State University Tanguay Lab 120 Hour Post-fertilization zebrafish Assay for Pigmentation Malformation (AID 2283650)
Outline: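 Pigment malformation recorded as a binary call at 120 hpf in zebrafish (Tropical 5D) exposed singly from 6 hpf after pronase dechorionation. Static, sealed, 28C exposure, 0.64% DMSO; mortality excludes scoring; positive-direction fit against DMSO.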

[6] = Tanguay_ZF_120hpf_SWIM_legacy: (Legacy) Oregon State University Tanguay Lab 120 Hour Post-fertilization zebrafish Assay for Swim Bladder Malformation (AID 2283654);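 further: swim bladder malformation in each larva scored yes or no under brightfield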
Outline: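 Scoring is binary for swim bladder defects at 120 hpf, by brightfield inspection of zebrafish larvae. Embryos were exposed singly from 6 hpf after pronase dechorionation, at 28C with 0.64% DMSO; mortality excluded scoring.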

[7] = Tanguay_ZF_120hpf_TRUN_legacy: (Legacy) Oregon State University Tanguay Lab 120 Hour Post-fertilization zebrafish Assay for Truncated Body (AID 2283655)
Outline: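 Binary presence/absence of truncated body is recorded at 120 hpf by brightfield, with non-mortality endpoints skipped after death. Exposure is static from 6 hpf in sealed dark plates at 28C, using dechorionated wild-type zebrafish, 0.64% DMSO.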

[8] = read-out: ABC Transporter (ABCB1), ABCB1 (gene 5243); assay: CLD_ABCB1_6hr: CellzDirect (CLD) Gene Expression Assay for ABC Transporter (ABCB1) at 6 hours (AID 2283659);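 further: hits raise ABCB1 transcript above the DMSO vehicle baseline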
Outline: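 ABCB1 transcript measured by quantitative nuclease protection assay, chemiluminescent read-out, 6 h after dosing human hepatocyte cultures (0.2% DMSO vehicle, daily redosing). Activity fitted as increase over DMSO baseline; cytotoxicity flagged by phase-contrast morphology.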

[9] = read-out: Broad substrate specificity ATP-binding cassette transporter ABCG2 (Homo sapiens) (UniProt Q9UNQ0); assay: CLD_ABCG2_6hr: CellzDirect (CLD) Gene Expression Assay for ABC Transporter (ABCG2) at 6 hours (AID 2283660)
Outline: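 ABCG2 mRNA induction measured by qNPA chemiluminescence in human primary hepatocyte cultures, 6 h post-dose. Chemicals tested at several concentrations against a 0.2% DMSO vehicle; positive-direction fit relative to DMSO.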

[10] = read-out: xenobiotic metabolism (CYP1A1), CYP1A1 (gene 1543); assay: CLD_CYP1A1_6hr: CellzDirect (CLD) Gene Expression Assay for xenobiotic metabolism (CYP1A1) at 6 hours (AID 2283661);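 on AC50: potency for transcript induction above DMSO vehicle baseline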
Outline: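 Read-out 6 h post-dose: qNPA chemiluminescent quantitation of transcript induction against 0.2% DMSO. Cells were cultured primary human hepatocytes from two separate donor preparations; phase-contrast morphology annotated apparent cytotoxicity.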

[11] = system: Thyroperoxidase (TPO), gene 54314; assay: CCTE_Simmons_AUR_rTPO: CCTE's Amplex UltraRed Assay for Thyroperoxidase (TPO) Inhibition, Simmons Lab (AID 2283662);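 on AC50: potency for loss of signal meaning inhibition of peroxidase activity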
Outline: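 Cell-free peroxidase activity assay using rat thyroid gland microsomes with excess H2O2 (300 uM) and 25 uM Amplex UltraRed. Compounds tested from 5 nM to 87.5 uM; fluorescence measured after 30 min at 37C, analysed relative to DMSO baseline.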

[12] = read-out: xenobiotic metabolism (CYP1A2), CYP1A2 (gene 1544); assay: CLD_CYP1A2_6hr: CellzDirect (CLD) Gene Expression Assay for xenobiotic metabolism (CYP1A2) at 6 hours (AID 2283663);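 on AC50: potency is for induction meaning a rise in mRNA above DMSO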
Outline: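 mRNA levels quantified by quantitative nuclease protection assay with chemiluminescence, 6 h after dosing human primary hepatocyte cultures (two donors) across several concentrations, vehicle 0.2% DMSO. Induction fitted upward versus DMSO; phase-contrast cytotoxicity annotated.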

[13] = Tanguay_ZF_120hpf_AXIS_legacy: (Legacy) Oregon State University Tanguay Lab 120 Hour Post-fertilization zebrafish Assay for Body Axis Malformation (AID 2283635);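 on AC50: potency for an increased fraction of larvae scored with body axis malformation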
Outline: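 Binary scoring of axis defects at 120 hpf under brightfield, fitted positive versus DMSO. Tropical 5D embryos, chorion removed by pronase at 4 hpf, were singly exposed in sealed, dark plates at 28C from 6 hpf; DMSO 0.64% final.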

[14] = Tanguay_ZF_120hpf_OTIC_legacy: (Legacy) Oregon State University Tanguay Lab 120 Hour Post-fertilization zebrafish Assay for Otic Vesicle Malformation (AID 2283639)
Outline: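 Binary scoring of otic vesicle defects at 120 hpf in zebrafish (Tropical 5D) held under static exposure at 28C, sealed and shaded, with final DMSO 0.64%. Embryos dying by 24 or 120 hpf excluded; fitted positively against DMSO.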

[15] = read-out: kallikrein-3 (KLK3), KLK3 (gene 354); assay: LTEA_HepaRG_KLK3: Life Technologies and Expression Analysis (LTEA) Assay for kallikrein-3 (KLK3) using HepaRG (AID 2283652; active means hit-call score of the fitted dose curve at least 0.9, where 1 is the maximum; inactive means score below 0.9); settings: mRNA level, 48 h; actives raise or lower the signal
Outline: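 KLK3 transcript levels were measured by TaqMan qRT-PCR with normalisation to three housekeeping genes. HepaRG cultures received chemicals for 48 h at up to 100 uM (half-log, 8 points, 0.5% DMSO vehicle), fitted in both directions against DMSO.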

[16] = read-out: solute carrier (SLC22A6), SLC22A6 (gene 9356); assay: LTEA_HepaRG_SLC22A6: Life Technologies and Expression Analysis (LTEA) Assay for solute carrier (SLC22A6) using HepaRG (AID 2283653; active means hit-call score of the fitted dose curve at least 0.9, where 1 is the maximum; inactive means score below 0.9); settings: mRNA level, 48 h; actives raise or lower the signal
Outline: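 SLC22A6 transcript was measured by TaqMan qRT-PCR, normalized to three housekeeping genes, after 48 h duplicate exposure of HepaRG cells (100 uM top, half-log steps, 0.5% DMSO); bidirectional fit against vehicle.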

[17] = read-out: solute carrier (SLC10A1), SLC10A1 (gene 6554); assay: LTEA_HepaRG_SLC10A1: Life Technologies and Expression Analysis (LTEA) Assay for solute carrier (SLC10A1) using HepaRG (AID 2283657; active means hit-call score of the fitted dose curve at least 0.9, where 1 is the maximum; inactive means score below 0.9); settings: mRNA level, 48 h; actives raise or lower the signal
Outline: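 SLC10A1 transcript measured by TaqMan qRT-PCR, housekeeping-normalised, after 48 h chemical treatment of human HepaRG cells. Eight concentrations (half-log, max 100 uM, 0.5% DMSO vehicle) in duplicate; fitted bidirectionally against DMSO baseline.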

[18] = read-out: matrix metalloproteinase-1 (MMP1), MMP1 (gene 4312); assay: LTEA_HepaRG_MMP1: Life Technologies and Expression Analysis (LTEA) Assay for matrix metalloproteinase-1 (MMP1) using HepaRG (AID 2283658; active means hit-call score of the fitted dose curve at least 0.9, where 1 is the maximum; inactive means score below 0.9); settings: mRNA level, 48 h; actives raise or lower the signal
Outline: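 qRT-PCR (TaqMan, Fluidigm arrays) of MMP1 transcript, normalized against three housekeeping genes and fitted in both directions relative to 0.5% DMSO vehicle. Human HepaRG cultures received duplicate 48 h exposures across 8 points, highest 100 uM with half-log steps.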

Measured: AC50

Sequence of Broad substrate specificity ATP-binding cassette transporter ABCG2 (Homo sapiens) (Q9UNQ0 whole entry, looked up): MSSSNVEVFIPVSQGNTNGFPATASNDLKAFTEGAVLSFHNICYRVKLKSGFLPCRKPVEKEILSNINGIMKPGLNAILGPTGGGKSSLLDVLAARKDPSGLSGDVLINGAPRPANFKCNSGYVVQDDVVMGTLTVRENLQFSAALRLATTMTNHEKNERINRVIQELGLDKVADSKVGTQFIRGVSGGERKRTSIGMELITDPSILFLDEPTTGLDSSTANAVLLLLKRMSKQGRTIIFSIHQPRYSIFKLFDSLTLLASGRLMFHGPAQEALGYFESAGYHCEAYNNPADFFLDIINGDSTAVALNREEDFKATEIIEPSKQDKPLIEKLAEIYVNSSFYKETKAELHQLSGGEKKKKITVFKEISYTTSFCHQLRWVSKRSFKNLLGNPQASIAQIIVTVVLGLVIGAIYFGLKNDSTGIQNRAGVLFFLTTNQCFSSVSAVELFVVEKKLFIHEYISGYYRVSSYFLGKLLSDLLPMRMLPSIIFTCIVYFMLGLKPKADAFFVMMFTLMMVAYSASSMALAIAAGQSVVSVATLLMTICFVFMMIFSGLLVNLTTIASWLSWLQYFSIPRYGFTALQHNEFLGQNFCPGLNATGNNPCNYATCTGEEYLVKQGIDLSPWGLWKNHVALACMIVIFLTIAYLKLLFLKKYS

CC(C)N(C(=O)COc1nnc(C(F)(F)F)s1)c1ccc(F)cc1
inactive: [1] | [2] | [3] | [4] | [5] | [6] | [7] | [8] | [9] | [10] | [11] | [12]

O=C(O)CCCOc1ccc(Cl)cc1Cl
inactive: [1] | [2] | [4] | [5] | [6] | [7] | [8] | [9] | [10] | [12]
active: [13] 48.7 µM

CNC(=O)CSP(=S)(OC)OC
active: [10] 0.275 µM | [11] 7.2 µM | [12] 0.327 µM
inactive: [13] | [1] | [2] | [14] | [3] | [4] | [6]

CC(C)OC(=O)Nc1cccc(Cl)c1
inactive: [13] | [14] | [3] | [4] | [5] | [6] | [7] | [8] | [9]
active: [1] 34.2 µM | [10] 3.3 µM | [12] 3.11 µM

CC1(C)C(C=C(Cl)Cl)C1C(=O)OC(C#N)c1ccc(F)c(Oc2ccccc2)c1 (configuration not stated)
inactive: [13] | [1] | [2] | [3] | [4] | [5] | [15] | [16] | [6] | [7] | [18] | [8] | [9] | [12]
active: [17] 50 µM | [10] 20 µM

COC(=O)c1ccccc1S(=O)(=O)NC(=O)N(C)c1nc(C)nc(OC)n1
active: [10] 20 µM | [12] 20 µM
inactive: [9]

CCS(=O)(=O)c1cccnc1S(=O)(=O)NC(=O)Nc1nc(OC)cc(OC)n1
inactive: [8] | [9] | [10] | [12]

CC1(c2ccc(Oc3ccccc3)cc2)OC(=O)N(Nc2ccccc2)C1=O (configuration not stated)
inactive: [13] | [1] | [2] | [14] | [3] | [4] | [5] | [7] | [9] | [10]
active: [11] 2.45 µM

COc1cc(OC)nc(NC(=O)NS(=O)(=O)c2cc(NC=O)ccc2C(=O)N(C)C)n1
inactive: [8] | [9] | [10] | [12]

COC(=O)c1ccccc1CS(=O)(=O)NC(=O)Nc1nc(OC)cc(OC)n1
inactive: [8] | [9] | [12]
active: [10] 20 µM

CCC(C)(NC(=O)c1cc(Cl)c(C)c(Cl)c1)C(=O)CCl (configuration not stated)
inactive: [13] | [2] | [14] | [3] | [4] | [6] | [7] | [8] | [9] | [10] | [12]
active: [1] 25.4 µM

COP(=O)(OC)OC=C(Cl)Cl
active: [10] 1.9 µM | [11] 21 µM
inactive: [13] | [1] | [14] | [3] | [4] | [5] | [6] | [8] | [9] | [12]

OCCOc1ccccc1
inactive: [13] | [1] | [2] | [3] | [4] | [5] | [6] | [8] | [9] | [10] | [12]

CCN(CC)C(=O)SCc1ccc(Cl)cc1
inactive: [13] | [1] | [2] | [3] | [4] | [5] | [6] | [8] | [10] | [12]

CNC(=O)/C=C(\C)OP(=O)(OC)OC
inactive: [13] | [1] | [2] | [14] | [3] | [5] | [6] | [7] | [8] | [9] | [10] | [12]
active: [11] 39.1 µM

O=C(O)COc1ccc(Cl)cc1Cl
active: [10] 0.459 µM | [12] 1.89 µM
inactive: [13] | [1] | [2] | [14] | [3] | [4] | [5] | [7] | [8] | [9]
